# In PubChem BioAssay (NCI):
# Compounds without any hit were thinned out: in the full panel of roughly 83,000, 20% have a hit.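 Percent growth is the endpoint: 0 to 100 indicates growth inhibition (40 means 60% inhibition), 0 means no net growth, and negative values indicate cell death.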 Values without a mark were called inactive. Activity calls are given as the source filed them. Rule for the calls: active = growth percent below 10; inactive = the rest.
# Assays:
# Assay in all cases: NCI-60 one-dose screen, 48 h (100 = growth as untreated, 0 = no growth, -100 = all killed)
# Settings in all cases: 10 µM unless noted
# DU-145 prostate = system: DU-145 prostate
# K-562 leukemia = system: K-562 leukemia
# MALME-3M melanoma = system: MALME-3M melanoma
# MDA-MB-231 breast = system: MDA-MB-231 breast
# RXF 393 renal = system: RXF 393 renal
# SF-268 CNS = system: SF-268 CNS
# SF-295 CNS = system: SF-295 CNS
# SF-539 CNS = system: SF-539 CNS
# UACC-257 melanoma = system: UACC-257 melanoma
# M14 melanoma = system: M14 melanoma
# HCT-15 colon = system: HCT-15 colon
# HT29 colon = system: HT29 colon
# SNB-75 CNS = system: SNB-75 CNS
# SNB-19 CNS = system: SNB-19 CNS
# U251 CNS = system: U251 CNS
# PC-3 prostate = system: PC-3 prostate
# SK-MEL-5 melanoma = system: SK-MEL-5 melanoma
# UACC-62 melanoma = system: UACC-62 melanoma
# LOX IMVI melanoma = system: LOX IMVI melanoma
# SK-MEL-28 melanoma = system: SK-MEL-28 melanoma
SMILES,growth (DU-145 prostate),growth (K-562 leukemia),growth (MALME-3M melanoma),growth (MDA-MB-231 breast),growth (RXF 393 renal),growth (SF-268 CNS),growth (SF-295 CNS),growth (SF-539 CNS),growth (UACC-257 melanoma),growth (M14 melanoma),growth (HCT-15 colon),growth (HT29 colon),growth (SNB-75 CNS),growth (SNB-19 CNS),growth (U251 CNS),growth (PC-3 prostate),growth (SK-MEL-5 melanoma),growth (UACC-62 melanoma),growth (LOX IMVI melanoma),growth (SK-MEL-28 melanoma)
Cc1ccc2c(c1)Sc1c(ccc3ccccc13)N2,82.9%,39.7%,90.7%,50.6%,63.6%,59.5%,69.8%,47.5%,80.4%,65.4%,32.3%,73.3%,51.8%,94.5%,45.3%,61%,46%,58.9%,45.6%,84.7%
OC(COc1ccccc1Cl)COc1ccccc1Cl,116%,100%,96.8%,101%,96.7%,97.3%,104%,95.5%,120%,93.2%,86.1%,92.5%,85.4%,108%,91.5%,95.9%,96.8%,92%,85.3%,94.2%
Cc1ccc(Nc2ccc(Nc3ccc(C)cc3)c3c2C(=O)c2cccc(O)c2C3=O)cc1,114%,94.3%,120%,88.7%,110%,104%,126%,105%,105%,104%,100%,117%,93.8%,104%,104%,78.9%,95.9%,87.1%,91.5%,118%
O=c1c2cc(F)ccc2sc2c(Nc3cccnc3)nc3ccccc3c12,107%,86.4%,103%,72.2%,88.4%,89.5%,95.2%,82.1%,97.8%,104%,87.2%,110%,71.9%,94.1%,70.2%,88.9%,88.9%,101%,89.4%,103%
COc1cccc(-c2nc3sccn3c2-c2ccnc(NCCNS(=O)(=O)c3ccc(C(F)(F)F)cc3)c2)c1,49.4%,25.7%,42.2%,70.1%,34%,35.8%,27.7%,53.7%,39.2%,38.4%,33%,35.7%,38.1%,56.5%,42.1%,16.8%,14.9%,38.9%,46.3%,57.8%
CCN(CC)c1ccc(C(=O)c2ccc(N(CC)CC)cc2)cc1,20.2%,14.7%,67.2%,18.4%,-36.5% (active),45.6%,11%,0.464% (active),76.2%,0.748% (active),27.4%,4.92% (active),-11.9% (active),38.7%,20.8%,26.4%,23.7%,37.6%,32.6%,51.3%
COc1cccc(-c2nn(-c3ccccc3)cc2-c2ccnc(NCCNC(=O)Nc3ccccc3)c2)c1,65.9%,28.2%,77.8%,47.9%,63.5%,60.9%,54.4%,83.6%,42.9%,35.7%,39.3%,29.6%,67.7%,66.5%,36.8%,30.8%,46.1%,51.5%,44.4%,77.7%
O=C(Nc1cccc(Oc2nnc(Cl)c3ccccc23)c1)Nc1ccc(Cl)c(C(F)(F)F)c1,-5.14% (active),-8.66% (active),-49.9% (active),-57.3% (active),-62.3% (active),-32.2% (active),-56.3% (active),-73.4% (active),-68.4% (active),-62.8% (active),-64% (active),-75.9% (active),-59.3% (active),-5.9% (active),-75.4% (active),-38.1% (active),-98.8% (active),-82.5% (active),-93.2% (active),-62.5% (active)
C[C@@H]1N=C(c2ccc3ccccc3n2)Nc2nc3ccccn3c2C1=O,107%,102%,92.4%,79.4%,119%,101%,90.4%,86.7%,117%,105%,86.8%,115%,84.7%,91.2%,106%,96.8%,94.3%,90.1%,93%,112%
N=c1sc(Cc2ccc(Cl)cc2)cn1CC(=O)c1ccc(F)cc1,78.3%,25.6%,87.4%,79.7%,82.3%,81.8%,64.7%,85.5%,77.5%,43.1%,50.4%,70.6%,90.3%,88%,79.4%,75.5%,62.7%,9.38% (active),33.2%,87.6%
Cc1ccc(-c2c(-c3ccccc3)c(=O)oc3ccc(C)cc23)cc1,116%,76%,92.9%,91%,107%,91.8%,104%,109%,86.8%,102%,52.1%,101%,86.3%,94.8%,83.1%,56.4%,90.9%,76.1%,96.2%,110%
CN1CCN(CC(=O)Nc2nc(-c3cccc(NS(=O)(=O)c4cccc5c(N(C)C)cccc45)c3)cs2)CC1,81.3%,9.93% (active),84%,50.3%,70.4%,76.9%,62.1%,75.6%,91.2%,102%,42.6%,35.2%,74.3%,73.3%,65.9%,42.2%,48.9%,54%,29.7%,78.2%
C=CCn1c(C)nc2cc(Nc3nc(Cl)nc4ccccc34)ccc21,105%,74.8%,122%,89.9%,87.4%,89.9%,84.8%,97.4%,102%,110%,92.3%,98.8%,96.9%,107%,95.5%,82%,91.4%,93.1%,104%,107%
